In PubChem BioAssay AID504660 (National Center for Advancing Translational Sciences (NCATS), 2011):
The whole screen tested about 360,000 compounds, of which about 3,700 (1%) were called active. Shown is part of a subset that was picked to be rich in actives. A number with no mark means an inactive call. Cut-off read from the data, not from the text of the source: active = activation above about 30%; inactive = the rest.

target: D(1A) dopamine receptor (Homo sapiens) (UniProt P21728); assay: Allosteric Agonists of the Human D1 Dopamine Receptor: qHTS; conditions: HEK293 T-REx D1 cells, calcium flux, agonist mode; at 2 µM; stronger effect = higher value; note: 0% is about no effect
Summary of the method: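 Tetracycline-induced HEK293 TREx D1 cells, force-coupled to calcium signalling, were dye-loaded with a no-wash calcium kit. Compound was pin-added after a 10 s baseline. Fluorescence was read kinetically at 1 cycle/s for 180 s, with calcium rises flagged as agonism.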

D(1A) dopamine receptor (Homo sapiens), sequence (P21728 whole entry, looked up): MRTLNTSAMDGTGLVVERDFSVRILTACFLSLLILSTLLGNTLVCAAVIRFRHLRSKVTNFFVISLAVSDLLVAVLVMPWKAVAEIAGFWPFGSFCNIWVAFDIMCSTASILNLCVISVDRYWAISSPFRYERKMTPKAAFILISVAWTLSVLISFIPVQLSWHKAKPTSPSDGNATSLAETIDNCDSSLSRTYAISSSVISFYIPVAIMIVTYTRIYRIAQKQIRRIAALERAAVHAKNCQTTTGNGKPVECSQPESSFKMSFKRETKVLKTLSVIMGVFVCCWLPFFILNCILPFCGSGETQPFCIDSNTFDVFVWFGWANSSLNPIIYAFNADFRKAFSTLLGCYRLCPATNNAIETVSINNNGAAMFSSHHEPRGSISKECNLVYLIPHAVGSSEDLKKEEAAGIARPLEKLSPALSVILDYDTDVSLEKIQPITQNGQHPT

SMILES | activation
COc1ccc(C(=O)NCCCN2CCOCC2)cc1Br | 5.3%
COc1cc(CNCCSc2nnnn2C)ccc1OCc1ccc(Cl)cc1Cl | 48.2% (active)
COc1ccccc1CN1CCC(CNC(=O)c2cnn(-c3cccc(Cl)c3)c2C2CCN(C(=O)OC(C)(C)C)CC2)CC1 | 9.95%
CCOC(=O)c1ccc(NC(=O)CSc2nc3c([nH]c4ccccc43)c(=O)n2C)cc1 | 0.658%
CCOC(=O)c1c(NC(=S)Nc2ccccc2)sc2c1CCN(C)C2 | 32.3% (active)
COCCCNC(=O)c1ccc(NC(=O)c2nsc3ccccc23)cc1 | -0.261%
C/C(=C/c1ccccc1)C(=O)N1CCN(c2ccccc2)CC1 | 0.356%
S=C(Nc1ccc(Br)cc1Cl)NC1CCN(Cc2ccccc2)CC1 | 30.9% (active)
COC(=O)CC1=NN(c2nc(C)cc(C)n2)C(=O)C1 | 13.3%
CCOC(=O)c1c(C)oc2ccc(N(C(=O)c3ccncc3)S(=O)(=O)c3ccc(CC)cc3)cc12 | 2.86%
COc1ccc(C(=O)NC(=S)N2CCNC(=O)C2CC(=O)OC(C)C)cc1 (stereo not drawn) | 2.67%
Nc1ccc2nc3c(=O)[nH]c(=S)[nH]c3nc2c1 | 108% (active)
CCOc1ccccc1NC(=O)C1CCCN(S(=O)(=O)c2cn(C)cn2)C1 (stereo not drawn) | -2.08%
CC(C)c1ccc(S(=O)(=O)Nc2ccc(O)c(Sc3nc4ccccc4s3)c2)cc1 | 2.29%
C=CCSc1nsc(NC(=O)Nc2cccc(C(C)=O)c2)n1 | 34.2% (active)
Cc1ccc(-c2cc(N)n(Cc3cccc(Cl)c3)n2)cc1 | -0.135%
COc1ccc(OC)c(-c2nc(C(N)=O)c3c(n2)n(-c2ccc4c(c2)OCO4)c(=O)n3C)c1 | -1.26%
COc1ccc(S(=O)(=O)c2c(Nc3ccc(C)cc3)sc(C(=O)c3ccc(C)cc3)c2N)cc1 | 56.2% (active)
CC/C(=N\NC(=S)NC(C)C)c1ccc(OC(F)F)cc1 | 0.526%
COc1ccc(-c2noc(CSc3nc4ccc(C)cc4[nH]3)n2)cc1 | 5.23%
O=C1NC(=O)C2C1C(c1ccc([N+](=O)[O-])cc1)=NN2Cc1ccccc1 (stereo not drawn) | 44.8% (active)
CCN(CC(=O)Nc1ccc2c(c1)OCO2)S(=O)(=O)c1ccccc1 | 2.93%

SMILES | activation
CC(O)CNCCOc1cccc(Oc2ccccc2)c1 (stereo not drawn) | 4.04%
CCOc1ccc(CNCCSc2nnnn2C)cc1 | -0.463%
COc1ccc(NC(=O)c2ccc3oc(=O)c(S(=O)(=O)c4ccc(F)cc4)cc3c2)c(OC)c1 | -0.0208%
O=C(c1ccc2c(c1)N(Cc1ccccc1)C(=O)c1ccccc1S2(=O)=O)N1CCCC1 | 0.455%
Cc1cccc(-n2c(SCC(N)=O)nc3c(oc4ccccc43)c2=O)c1 | -1.27%
CC(C)CC(NS(=O)(=O)c1ccc2c(c1)oc(=O)n2C)C(=O)NCc1ccccc1Cl (stereo not drawn) | 3.12%
O=C(Cc1ccc(S(=O)(=O)N2CCOCC2)s1)NCCC(c1ccccc1)c1ccccc1 | 2.27%
CCc1ccc(NC(=O)c2cc(S(=O)(=O)N3CCCC(C)C3)cn2C)cc1 (stereo not drawn) | 3.74%
CCc1nc2c(cnn2-c2ccc(C)cc2)c(=O)n1-c1ccc(C)cc1 | 5.84%
CC(NC(=O)c1cc(-c2ccccc2)on1)c1ccccc1 (stereo not drawn) | 94.3% (active)
CCCn1nc(C(=O)N2CCCc3ccccc32)c2ccccc2c1=O | 0.113%
Cc1ccc(NC(=O)NC(C)c2c(-n3cccc3)sc(C)c2C)c(C)c1 (stereo not drawn) | -1.09%
CCOC(=O)c1cc2c(=O)n3ccccc3nc2n(CCCOC)c1=NC(=O)C(C)Oc1ccccc1 (stereo not drawn) | -0.224%
Oc1c(Cl)cc(Cl)c(Cl)c1Cc1c(O)c(Cl)cc(Cl)c1Cl | 33.5% (active)
CCc1cccc(NC(=O)CN(c2ccc(C)c(C)c2)S(=O)(=O)c2ccsc2C(=O)OC)c1 | 3.48%
CCc1ccc(NC(=O)CN2CCC(C(=O)c3ccc(OC)cc3)CC2)cc1 | 2.75%
CN(Cc1nc2ccccc2c(=O)[nH]1)Cc1cc(=O)oc2ccc3ccccc3c12 | -0.344%
Cc1cccc(NC(=O)c2cc3c(C)nn(-c4ccccc4)c3s2)c1 | 2.46%
COc1ccc(CCNc2nc(-c3ccc(Cl)cc3)cc(C(F)(F)F)n2)cc1OC | 7.69%
CSCCC(NC(=O)COc1ccccc1)C(=O)OCCOc1ccc(F)cc1 (stereo not drawn) | 2.91%
CCCCN(CC)C(=O)c1c[nH]c2ccc(S(=O)(=O)Nc3cccc(OC)c3)cc2c1=O | 1.98%
C=C(Br)Cn1c(CCCC)nc2ccccc21 | 2.85%

SMILES | activation
CCc1cccc(NC(=O)c2cc(-c3ccccc3)n[nH]2)c1 | 12.3%
O=C(Nc1cc(Cl)cc(Cl)c1)c1ccc2c(c1)N(Cc1cccc(Cl)c1)C(=O)c1ccccc1S2=O (stereo not drawn) | 6.19%
CCc1nnc(SCc2nc(-c3cccc(C)c3)oc2C)c2cc3sc(C)cc3n12 | 1.16%
O=C(CCc1ccccc1)Nc1ccc(NC(=O)C2CC2)nc1 | 5.75%
CC(C)CCN(C(=O)Nc1ccc(Cl)c(Cl)c1)C(C)c1cccs1 (stereo not drawn) | 23.8%
Cc1nn(-c2ccc(N3CCCCC3)nn2)c(C)c1CCC(=O)NCc1ccccc1F | -0.954%
CC(Oc1ccc2ccccc2c1)C(=O)NNC(=S)NC(=O)c1ccco1 (stereo not drawn) | 50.2% (active)
Cc1ccc(OC(=O)CSc2nnc(-c3cccs3)o2)cc1 | 1.31%
CN(c1ccccc1)c1ccc(/C=c2\s/c(=C(/C#N)C(=O)C(C)(C)C)n(Cc3ccco3)c2=O)cc1 | 86% (active)
COc1ccc(/C=C(/NC(=O)c2ccco2)C(=O)Nc2ccc(C(C)=O)cc2)cc1 | -0.901%
COCc1cc(C)nc(SCC(=O)Nc2cccc(C)c2)c1C#N | 1.7%
O=c1c2ccccc2[nH]c(=S)n1CCN1CCC(=C(c2ccc(F)cc2)c2ccc(F)cc2)CC1 | 0.942%
CCCCC(=O)NNC(=S)NC(=O)C(c1ccccc1)c1ccccc1 | 179% (active)
N#C/C(=C\c1ccccc1F)c1nc2ccccc2c(=O)[nH]1 | 6.41%
CC1(c2ccc(Cl)cc2Cl)NC(=O)N(CC(=O)Nc2cccnc2Cl)C1=O (stereo not drawn) | 3.86%
COc1cccc(CNC(=O)c2ccc3c(c2)N(Cc2ccc(C(F)(F)F)cc2)C(=O)c2ccccc2S3)c1OC | 7.24%
Cc1ccc(NC(=O)c2oc3ccccc3c2NC(=O)Cc2cccs2)cc1 | 5.67%
O=C(NC1CCN(Cc2ccccc2)CC1)c1cc(Br)c(Br)[nH]1 | 7.63%
Cc1nnc(NC(=O)CSc2nc3c([nH]c4ccccc43)c(=O)n2-c2cccc(Cl)c2)s1 | -0.131%
CN(C)CCCNC(=O)/C=C/c1ccc(OCc2c(F)cccc2Cl)cc1 | 20.4%
CCc1ccc(-c2nn(-c3ccccc3)cc2CSC(=N)N)cc1 | 47.5% (active)
CCOc1ccc(Nc2oc(/C=C/c3ccc(F)cc3)nc2C#N)cc1 | -0.316%

SMILES | activation
CCOC(=O)c1c(NC(=O)/C(C#N)=C/c2ccccc2)sc2c1CCC2 | 0.119%
CN(c1ccccc1)S(=O)(=O)c1cccc(C(=O)NNC(=O)c2ccncc2)c1 | 0.604%
CCn1c2ccccc2c2cc(CN3CCN(Cc4cccc(Cl)c4)CC3)ccc21 | 2.19%
N#Cc1c(-c2ccccc2)nc(SCc2cccc(C(F)(F)F)c2)[nH]c1=O | 42.4% (active)
CN(C)c1ccc(C(=O)NCC(=O)OC(C(=O)Nc2cc(C(F)(F)F)ccc2Cl)c2ccccc2)cc1 (stereo not drawn) | 1.69%
Cn1nnnc1Sc1ncnc2scc(-c3ccccc3[N+](=O)[O-])c12 | 1.58%
Cc1c(-c2nsc(NC(=O)c3cccc(Cl)c3)n2)nnn1-c1ccccc1C(F)(F)F | 6.51%
Cc1cccc(NC(=O)Cn2c(=O)n(Cc3ccccc3)c(=O)c3c(C)c(C)sc32)c1 | 1.32%
CCOc1ccc(N(CC)C(=O)C2CCN(S(=O)(=O)c3cccc4nonc34)CC2)cc1 | 0.273%
CSc1ccccc1-c1nnc(NC(=O)c2ccc3c(c2)OCCO3)o1 | 0.0799%
O=C(CCCCn1c(=O)c2ccccc2n(CC(=O)Nc2cccc(C(F)(F)F)c2)c1=O)NCc1ccc2c(c1)OCO2 | 4.77%
Cc1cc(S(=O)(=O)c2cc3ccc(O)c(C)c3oc2=O)ccc1F | 56.6% (active)
COCCCNCCOCCOc1ccc(Cl)cc1Br | 13.2%
CC(=O)c1cccc(NC(=O)CSc2nc3c(c(=O)[nH]2)CCC3)c1 | 1.96%
Cc1cc(Br)ccc1NC(=O)Cn1cnc2sc(C)c(S(=O)(=O)N3CCN(C)CC3)c2c1=O | 2.4%
CN(C)c1ccc(/C=C2\NC(=S)N(Cc3ccccc3)C2=O)cc1 | 203% (active)
Cc1ccc(C(=O)N/C(=C/c2ccco2)C(=O)NCCc2c[nH]c3ccccc23)cc1C | 2.88%
COC(=O)c1c(NC(C)=O)sc(C(=O)Nc2ccccc2OC)c1C | 2.77%
O=C(Cn1c(COc2ccccc2)nc2ccccc21)Nc1cc(Cl)c(Cl)cc1Cl | -0.172%
CCOc1cc(/C=C(\C#N)c2nc(-c3cccs3)c(NC(C)=O)s2)ccc1O | 115% (active)
O=C(NCCCN1CCCCC1)c1ccc2c(c1)NC(=O)C(N1CCOCC1)S2 (stereo not drawn) | 1.92%
CCOc1ccc(Br)cc1CSC(=N)N | 21.9%
